High-throughput results from PubChem.
The sample as a whole holds a higher share of hits than the screen did.
Tg IFNy HTS = blocks Toxoplasma gondii growth in the presence of IFN-gamma; Toxoplasma gondii growth in IFN-gamma-treated host cells; hits give low values; hit rate 3.8% among 69,000; activity change, negative = inhibition, % (no concentration beside the values); AID 1259416; in the data active = activity change below about -70%, passing the limit was not always enough;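 note: host cells are HeLa cells infected with Toxoplasma gondii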
Starred values were filed as active, the others as inactive; ! = not confirmed by another sample.

SMILES | Tg IFNy HTS
O=C(c1cscn1)N1C[C@@H]2COC[C@]2(COCC2CC2)C1 | -51.3
CCN(CC)c1ncnc2c1cnn2CC(=O)NCc1ccc(OC)cc1 | -99.4*
COc1ccc(C)cc1NC(=O)Cn1c(=O)cc(C(=O)N2CCc3ccccc3C2)c2ccccc21 | -5.5
Cc1ccc(-c2coc(-c3ccc(NC(=O)Nc4ccc5c(c4)OCO5)cc3)n2)c(C)c1 | 19.4
COc1cc(O)c(C(=O)c2ccccc2)cc1O | 8.3
O=C(NCCc1csc(-c2ccc(Cl)cc2)n1)C1CCCCC1 | -34.2
CC1CCN(S(=O)(=O)N2CCCC2c2cccc(F)c2)CC1 (stereo not given) | 1.8
Cc1nnc(SCc2nnc(-c3ccccc3)o2)o1 | 22.3
Cc1ccc(S(=O)(=O)Nc2ccc3c(c2)C(=O)N([C@H](C)CO)C[C@H](C)[C@H](CN(C)S(=O)(=O)c2cccs2)OCCCC[C@H](C)O3)cc1 | -121.0*
CCOC(=O)c1cccnc1-c1ccc(-c2ccn[nH]2)cc1 | 6.5
c1csc(-c2nc(N3CCCCC3)no2)c1 | 20.7
Cc1ccccc1C(C(=O)NCCc1nc2ccccc2[nH]1)N(C)C (stereo not given) | -2.9
CN(C)c1ccc(C(=O)N2CCC3(CC2)COCCN(Cc2ccncc2)C3)cc1 | -2.7
COC(=O)Nc1nc2ccc(C(=O)c3ccc(F)cc3)cc2[nH]1 | -68.1
CCc1cc2c(=O)n(CC(=O)Nc3nc(CC(N)=O)cs3)cnc2s1 | -3.5
CO[C@H]1CN(C)C(=O)c2cc(NC(=O)c3ccc(Oc4ccccc4)cc3)ccc2OC[C@@H](C)NC[C@@H]1C | -113.9*
O=C(c1cnc[nH]1)N1CCC2(CC(Oc3cccnc3)CO2)C1 (stereo not given) | 2.3
Cc1ccc(C)c(S(=O)(=O)Nc2ccc3c(c2)CCC(=O)N3CC(C)C)c1 | -51.7
CC(C)c1ccc(NS(=O)(=O)c2cc3c4c(c2)CCN4C(=O)CC3)cc1 | -76.5*
O=C(NCc1ccc(Cl)cc1)c1c(O)c2cccnc2n(-c2ccc(F)cc2)c1=O | -105.1*
CCOc1ccc(NC(=O)C(=O)NCCc2sc(-c3ccc(F)cc3)nc2C)cc1 | -3.7
COc1ccc(CCN2CCC(Nc3nc4ccccc4n3Cc3ccc(F)cc3)CC2)cc1 | -92.5*!
Cc1cc(C#N)cc(C)c1Oc1nc(Nc2ccc(C#N)cc2)nc(N)c1Br | -85.6*
OCC1(Cc2cccc(C(F)(F)F)c2)CCN(c2ccc3ccccc3n2)CC1 | 0.0
N#Cc1cccc(-c2ccc(C3[C@@H]4CN(C(=O)C5CCOCC5)C[C@H]3N4)cc2)c1 (stereo not given in full) | -10.1
SMILES | Tg IFNy HTS
Cc1ccc(NC(=O)c2snc3c(=O)[nH]cnc23)cc1 | -110.9*
O=C(NCCc1csc(-c2cccc(F)c2)n1)c1cccc(Br)c1 | -81.3*
COc1cccc(OC)c1C(=O)NCCc1csc(-c2ccc(Cl)cc2)n1 | 35.3
C[C@@H]1CN([C@H](C)CO)S(=O)(=O)c2ccc(C#CC(C)(C)O)cc2O[C@@H]1CN(C)Cc1ccc(F)cc1 | 150.0
Cc1nc(-c2cccnc2)ncc1C(=O)N(C)CCC(O)c1ccccc1 (stereo not given) | -0.6
CN1C(=O)C(CCC(=O)O)c2ccccc21 (stereo not given) | 27.1
O=C1CSC(c2cccs2)N1c1ccc(F)cc1F (stereo not given) | 40.1
COc1cccc(NC(=O)N2CCCC3(C2)Nc2cccnc2NC3=NC2CCCC2)c1 (stereo not given) | -6.8
O=S(=O)(c1ccc(C2CCCCC2)cc1)N1CCC2(CC1)Nc1ccccc1-n1cccc12 | 35.7
O=C(c1[nH]cnc1-c1ccccc1)N1CCOC(c2ccc(Cl)cc2)C1 (stereo not given) | -17.1
Cc1nc(CC2CCN(C(=O)c3ccc(N)nc3)CC2)cc(NC2CCCC2)n1 | -55.8
CNS(=O)(=O)c1ccc(-c2nccn2C(C)c2nncn2C)cc1 (stereo not given) | -0.1
Cc1ccc(S(=O)(=O)Nc2ccc3c(c2)C(=O)N([C@@H](C)CO)C[C@@H](C)[C@@H](CN(C)S(=O)(=O)c2cccs2)OCCCC[C@@H](C)O3)cc1 | -99.3*
CSc1sc(-c2ccno2)c(-c2ccco2)c1C#N | 76.7
CCC(Sc1ncc(-c2ccccc2)nn1)C(=O)Nc1sc2c(c1C#N)CCCC2 (stereo not given) | 150.0
Cc1cnn(Cc2nc(-c3ccc(NC(=O)c4cccc(Cl)c4)cc3)oc2C)c1 | 52.9
Cc1noc(C)c1C(=O)N1CCC(c2nc3ccccn3c2NC(C)(C)C)CC1 | -17.9
COc1ccc(CN2CC3(COC(C(=O)N4CCCC4)C3)c3ccccc32)cc1 (stereo not given) | -78.5*
COc1ccc(-c2nn(-c3ccccc3)cc2CN(C)Cc2cnc3ccccn23)c(F)c1 | -35.4
CC1(C)CC(c2nccn2Cc2cnn(Cc3ccccc3)c2)CCO1 (stereo not given) | 4.9
CN(C)C(=O)CCCn1cnc(-c2ccccc2)c1-c1cc2ccccc2[nH]1 | -5.9
COCCCNC(=O)Cn1nnc(-c2ccc(NC(=O)c3cccnc3)cc2)n1 | -6.3
CN(Cc1nc2ccc(F)cc2[nH]1)C1CCN(C(=O)c2ccccc2)CC1 | -0.4
Cc1ccc(S(=O)(=O)Nc2ccc3c(c2)C(=O)N([C@@H](C)CO)C[C@@H](C)[C@H](CN(C)S(=O)(=O)c2cccs2)OCCCC[C@@H](C)O3)cc1 | -103.2*
Cc1cccc(CNC(=O)c2ccccc2NC(=O)C(C)N2CCCC2=O)c1 (stereo not given) | -5.2
CCc1nc(OCC(=O)Nc2cccc(Cl)c2)c2ccccc2n1 | 3.7
